aSyn UTR act = Activators via SNCA 5'UTR binding, MLPCN; activity score, % (tested at 7.5 µM), hits read low; 7.1% of 300,000 active; alpha-synuclein 5'UTR reporter, activators screen; AID 1814; in the data active = activity score below about -60%
Numbers stand for hits. Only a sample is shown.

`CCC(=O)c1ccc(N2CCN(C(=O)c3cccs3)CC2)c(F)c1` gave aSyn UTR act -102.9.
O=[N+]([O-])c1ccc(-c2nnc(S)n2-c2ccccc2)cc1 was read as aSyn UTR act -95.
`CC(C)(C)c1csc(CS(=O)(=O)c2ccccn2)n1` gave aSyn UTR act -63.
`C=CCSc1nnc(-c2ccc(Cl)cc2Cl)o1` gave aSyn UTR act -78.
For Cc1cc(C)c(C#N)c(SCc2cn3ccccc3n2)n1 the results were aSyn UTR act -87.5.
For Cn1cc(/C=C2\SC(=O)N(c3ccc(O)cc3)C2=O)c2ccccc21 the results were aSyn UTR act -86.
Screening CCOC(=O)c1c(C)[nH]c(N=Nc2ccccc2)c1C returned aSyn UTR act -143.
`CC(/C=N/NC(=O)c1cccnc1)=C\c1ccco1` gave aSyn UTR act -102.9.
Screening CN1CCN(C(c2ccc(Br)cc2)c2cc(Cl)c3cccnc3c2O)CC1 (stereo not drawn) returned aSyn UTR act inactive.
O=C(Nc1cccc2nsnc12)c1ccc2c(c1)OCO2 was read as aSyn UTR act -109.7.
`O=C(Nc1ccccc1)OCCOc1ccccc1Br` gave aSyn UTR act -125.
Screening COc1cccc(NC(=O)c2ccn(C)n2)c1 returned aSyn UTR act -73.
For Brc1cccc(-c2nc(-c3ccncc3)no2)c1 the results were aSyn UTR act -100.
Screening Cc1ccc(-c2cc(C(=O)NCc3cccnc3)no2)cc1 returned aSyn UTR act -90.
`CSc1nsc(N/N=C/c2ccccc2)c1C#N` gave aSyn UTR act -150.
Cc1ccc2nc(-c3ccc(SCC(=O)N4CCc5ccccc54)nc3)[nH]c2c1 was read as aSyn UTR act -387.9.
`COc1cc(C)ccc1OCc1cc(C(=O)N2CCN(C3CCCCC3)CC2)no1` gave aSyn UTR act -99.
Screening CCCC(=O)Nc1ccc2c(c1)Cc1ccccc1-2 returned aSyn UTR act -138.
`O=C1CSC(c2ccc(F)cc2)N1c1nc2ccccc2s1` (stereo not drawn) gave aSyn UTR act -91.3.
For Cn1cc(C(=O)N2CCc3ccccc32)cn1 the results were aSyn UTR act -63.
Screening S=C(NCCc1ccccc1)N1CCc2ccccc2C1 returned aSyn UTR act -101.
Cc1cc(C)cc(N(CC(=O)Nc2ccc(-c3nc4ccc(C)cc4s3)cc2)S(C)(=O)=O)c1 was read as aSyn UTR act -100.
`CCOC(=O)c1cccc(NC(=O)c2cc3ccccc3o2)c1` gave aSyn UTR act -110.
For O=c1[nH]c(/C=C/c2ccccc2[N+](=O)[O-])nc2ccccc12 the results were aSyn UTR act -189.9.
O=C1C(Nc2ccccc2)=C(NS(=O)(=O)c2ccccc2)C(=O)c2ccccc21 was read as aSyn UTR act -74.8.
Screening CCCc1nn(C)c(C(=O)Nc2ccc3ccccc3c2)c1Cl returned aSyn UTR act -203.9.
Cc1ccc(C(=O)c2oc3ccc(Cl)cc3c2NC(=O)CN2CCN(C)CC2)cc1 was read as aSyn UTR act -108.
Screening CCOC(=O)c1[nH]c2ccc(OC)cc2c1NC(=O)c1ccccc1C(=O)O returned aSyn UTR act -65.
For Nc1ccccc1-c1nc2ccccc2s1 the results were aSyn UTR act -239.6.
For Cc1cc(C(=O)Nc2sc(C)c(C)c2C#N)c(C)o1 the results were aSyn UTR act -65.
For COc1ccc(-c2nnc(SCc3nc4ccccc4c(=O)[nH]3)o2)cc1 the results were aSyn UTR act -70.
CCOc1ccc2nc(NS(=O)(=O)Cc3ccccc3)sc2c1 was read as aSyn UTR act -66.
For O=C(Nc1ccccn1)c1ccc(Br)c(S(=O)(=O)N2CCCC2)c1 the results were aSyn UTR act -65.
`Cc1ccc(Cn2ccc(NC(=O)c3nn(C)cc3Cl)n2)cc1` gave aSyn UTR act -112.4.
For CCCc1nn(C)c(C(=O)Nc2cccc(CC)c2)c1Cl the results were aSyn UTR act -84.2.
Screening Cc1cc(C(=O)COc2cccnc2[N+](=O)[O-])c(C)n1-c1ccccc1 returned aSyn UTR act inactive.
Screening CCCc1cc(C(=O)Nc2nnc(C)s2)cs1 returned aSyn UTR act -115.1.
Screening O=C(Oc1cccc(NC(=O)c2ccco2)c1)c1cccc(S(=O)(=O)N2CCCC2)c1 returned aSyn UTR act -72.
For NC(=O)c1ccsc1NC(=O)c1ccc(S(=O)(=O)N2CCCC2)cc1 the results were aSyn UTR act -103.
`CC(=O)c1ccc(NC(=O)c2noc3c2CCC3)cc1` gave aSyn UTR act inactive.
For Cc1cccc(/C(N)=N/OC(=O)Cc2ccccc2)c1 the results were aSyn UTR act -142.
For CCCc1cc(C(=O)N/N=C/c2cccn2C)cs1 the results were aSyn UTR act -72.
For O=C(CSc1nccn1-c1ncc(C(F)(F)F)cc1Cl)c1ccc(Cl)cc1 the results were aSyn UTR act -127.
`COc1ccc(Nc2nc(CC(C)=O)ns2)cc1` gave aSyn UTR act -109.
For CCCCCCCCOC(=O)c1c(CSC(=N)N)n(C)c2cc(Br)c(OC(C)=O)cc12 the results were aSyn UTR act inactive.
`O=C(c1ccc(-c2ccccc2)cc1)N1CCN(c2ccccc2)CC1` gave aSyn UTR act -70.
O=C1c2ccccc2C(Nc2ccc3c(c2)OCCO3)N1c1ccc(Cl)cn1 (stereo not drawn) was read as aSyn UTR act -76.
For O=C(N/N=C/c1ccsc1)c1ccc2ccccc2n1 the results were aSyn UTR act -96.9.
Screening COc1ccc2nc(N3CCCC3)c(C#N)cc2c1 returned aSyn UTR act -105.
`Cn1c(=O)c(C(=O)Nc2ccccc2S(N)(=O)=O)c(O)c2ccccc21` gave aSyn UTR act -64.
Screening C/C(=N\Nc1nc(C)cc(-c2ccccc2)n1)c1ccccc1 returned aSyn UTR act -102.
`Fc1cccc2sc(Nc3nc4cc5c(cc4s3)OCCO5)nc12` gave aSyn UTR act -78.
Screening Cc1ccc(/C=C2\SC(=S)N(CCC(=O)N3CCOCC3)C2=O)cc1 returned aSyn UTR act -64.
COc1ccc(CC(=O)O/N=C(\N)c2ccc(OC)cc2)cc1 was read as aSyn UTR act -85.8.
`O=C(Nc1ccccn1)c1ccc(NC(=O)c2ccco2)cc1` gave aSyn UTR act -141.2.
`COc1ccccc1-c1noc(-c2cccnc2)n1` gave aSyn UTR act -112.
For O=C(NC1CCCC1)c1cc(-c2ccc(Cl)cc2)on1 the results were aSyn UTR act -233.5.
`O=C(/C=C/Nc1ccc(F)cc1)c1ccco1` gave aSyn UTR act -144.
`CCCCc1ccc(NC(=O)C2CCCC2)cc1` gave aSyn UTR act -69.
Screening CCSc1nnc(-c2ccc(OC)cc2)o1 returned aSyn UTR act -186.
`COc1ccccc1N1CCN(c2nc(C)nc3c2oc2ccccc23)CC1` gave aSyn UTR act inactive.
For CCCCOc1ccc(C(=O)C(CN2CCOCC2)c2ccccc2)cc1 (stereo not drawn) the results were aSyn UTR act -134.
`O=C(c1ccccc1)[C@H]1[C@H](c2ccccc2)[C@@]2(N=C(c3ccccc3)OC2=O)C2c3ccccc3C=NN21` (stereo partly drawn) gave aSyn UTR act -110.
Screening CC(=O)Nc1nonc1NC(=O)c1ccc(C(C)(C)C)cc1 returned aSyn UTR act -153.
For O=C(Oc1ccccc1/C=C\C(=O)c1cc2ccccc2o1)c1ccccc1 the results were aSyn UTR act -300.
